According to ChEMBL document CHEMBL3988442, “University of Dundee, Small-Polar-MMV Screening Library” (2021):
In all, about 48,000 compounds went through this assay and about 13,000 (27%) showed an effect of 50% or more. The list shows a part of the results.

What follows are compounds tested on Wolbachia pipientis (assay: Anti-Wolbachia Cell-Based Screen). Details: 5 µM.
Assay type: functional
Set-up: scale not given: in the data most compounds retested in dose-response had high values

Structure (SMILES) | Percent Effect [%]
COC(=O)C1CN(CC(=O)Nc2cc(F)ccc2F)c2ccccc21 (centres undefined) | 6.543
Cc1ccc(S(=O)(=O)N2CC[C@@H]3C[C@H](NC(=O)c4ccncc4)[C@@H]32)cc1 | 124.2
CCOc1cc(C(=O)NS(=O)(=O)c2cccc(C#N)c2)ccc1OC | 121
O=C(CN1CCOC(CNc2cccnn2)C1)N1CCCCC1 (centres undefined) | 113.9
CNc1cc(C)nc(NCc2cc(C)cc3c(C)c(C)[nH]c23)n1 | 13.77
CCc1cnc(C)nc1NC(C)C(=O)Nc1cc(F)ccc1C (centres undefined) | -2.868
O=C(c1n[nH]cc1Cl)N1CCOC(Cc2cccc(C(F)(F)F)c2)C1 (centres undefined) | 16.6
CC(C)NC(=O)CCNC(=O)Nc1cnn(-c2ccccc2Cl)c1 | -14.09
Cc1csc(N2CCN(CC(=O)Nc3nncs3)CC2C)n1 (centres undefined) | 1.073
COCCOc1ccc(Cl)c(C(=O)N2CCN(CCO)CC2)n1 | 97.38
CN(Cc1ccc2c(c1)OCO2)C(=O)c1ccn(C)c(=O)c1 | 11.43
CC1(C)CN(CC(F)(F)F)CCN1CC(=O)NC1CCCC1 | 1.341
CC(C)C(C)N1Cc2cccc(NCC(=O)N(C)C)c2C1 (centres undefined) | 11.84
O=c1ccc(-c2cccs2)nn1CN1CCN(Cc2ccccc2)CC1 | 10.59
Cc1nc(CN2CCOCC23CCN(c2ccc(C#N)cc2)CC3)cs1.O=C(O)C(F)(F)F | -24.99
NC(=O)N1CCCN(C2CCCCc3ccccc32)CC1 (centres undefined) | -4.011
COCCOc1ccc(NC(=O)N(CCO)C2CC2)cn1 | -3.493
CSc1ccc2cc(CN(C)CCc3cn[nH]c3)c(=O)[nH]c2c1 | 4.017
CCC(CNC(=O)c1ccc(F)cc1F)N1CCc2ccccc2C1 (centres undefined) | 10.38
CC(C)CC(CCO)CNC(=O)N1CCCC1(C)C (centres undefined) | -11.2
COC(=O)NCC(=O)N(C)Cc1csc(-c2cccs2)n1 | -9.296
Cl.NCC1CCCCN1C(=O)Cc1cccc(Br)c1 (centres undefined) | -8.019

Structure (SMILES) | Percent Effect [%]
Cc1ccc(CN(C)Cc2cnc(N3CCOCC3)s2)o1 | 116.2
CN(C1CCCCC1)S(=O)(=O)NC1CCN(c2ncccn2)CC1 | -8.607
Cc1cc(NC(=O)Nc2ccc3c(ccn3CCN(C)C)c2)n(C)n1 | 0.0592
O=c1cc(CN2CCCC2)nc2n1CCCN(CC1CCOCC1)C2 | 2.964
COc1cccc(-c2ccnc3nc(N4CCCCC4)[nH]c(=O)c23)c1 | 120.5
O=S(=O)(N1CCCC1)N1CCCCC1CCc1ccccc1 (centres undefined) | 1.463
Cc1nc(NC(=O)CCc2c(C)nc3cc(O)nn3c2C)sc1C | 101.2
CCN1CC(CN(C)Cc2nc(-c3ccoc3)oc2C)CC1=O (centres undefined) | 101.6
Cc1ccc(CN2CCc3ncc(CNS(C)(=O)=O)n3CC2)o1.O=C(O)C(F)(F)F | -0.4637
CCCC(=O)N1CCC(C(=O)NCCN2CCC(C)CC2)CC1 | 2.916
CNC(=O)c1ccc(-n2c(COCC(=O)O)nc3c(C)cccc32)o1 | -7.772
CC(C)CN1CCC2(C=C(C(=O)N3CCCC3)c3ccccc32)CC1.O=C(O)C(F)(F)F | 13.87
CN(Cc1ncnn1C1Cc2ccccc2C1)C1CCS(=O)(=O)C1 (centres undefined) | 124.4
O=C(c1ccoc1)N1CCn2nc(CN3CCSCC3)cc2C1 | -1.758
CC(C)CNC(=O)c1ccc(NC(=O)NC(C)(C)CO)cc1Cl | -9.16
O=C(O)C1(Oc2ccccc2F)CCN(C/C=C/c2ccco2)CC1 | 10.04
CN(C(=O)Cc1c[nH]c2ccccc12)C1CCN(c2ccccn2)CC1 | -5.005
COCCNC(=O)c1cccnc1Sc1cc(OC)ccc1OC | 161.9
NC(=O)N1CCCC(C(=O)NCc2ccccc2OC(F)(F)F)C1 (centres undefined) | 21.92
CN(Cc1cnn(C)c1)Cc1nc(Cc2cccc(Cl)c2)no1 | 5.655
CC(C)c1nc(CN(C)C(=O)c2cn3ccsc3n2)cs1 | 97.44
CC(=O)NCCCOc1c(C)cccc1Cl | -7.084

Structure (SMILES) | Percent Effect [%]
O=C(CCN1CCCC1C1CCCCC1)N1CCc2sccc2C1 (centres undefined) | 3.149
Cc1nnc(SCCC(=O)N(C)Cc2ccc(F)cc2Cl)[nH]1 | 5.698
Cn1cc(C(=O)Nc2cccc(-c3ccc4c(c3)CCO4)n2)ccc1=O | 14
CCc1cnc(C)nc1NCCN1CCC(O)CC1 | 8.36
CC(C)(N)C(=O)N1CCCC1c1cncc(Oc2ccccc2)n1 (centres undefined) | 115.4
CC(C)n1cc(CN2CCCN(C(=O)CC3CCCO3)CC2)cn1 (centres undefined) | 115.9
CCOCC1CN(C(=O)CC2=CCCCC2)Cc2nnn(C)c21 (centres undefined) | 41.96
Cc1cnc(N2C[C@@H]3[C@@H](C(=O)NCC(C)C)CCS(=O)(=O)[C@@H]3C2)nc1 | -2.009
Cc1[nH]ncc1CCCNC(=O)N1CCC(CC(N)=O)CC1 | -1.64
O=C(O)C(F)(F)F.O=C(c1ccccc1F)N1C[C@@H]2COC[C@]2(COCc2cccnc2)C1 | 3.343
Cc1nn(C)c2nc(N(Cc3ccccn3)CC3CCCO3)sc12 (centres undefined) | -1.375
O=C(O)c1cc(C2=CCCCC2)cc(S(=O)(=O)NCc2ccccn2)c1 | -10.69
O=C(NCc1ccccc1CN1CCCCC1)Nc1nncs1 | -2.637
Cc1ccc(CN2C[C@H](C(=O)N3CCCCO3)[C@@H]3CCO[C@@H]3C2)o1.O=C(O)C(F)(F)F | -4.524
O=C(c1cnn2c1OCCC2)N1CCC(Cc2ccccc2)CC1 | 143.8
COc1cc(NC2CCCNC2)cc(OC)c1 (centres undefined) | -9.333
CC1CCCCN1C(=O)Cn1cc(I)cn1 (centres undefined) | 11.08
CN(C)C(=O)N1CC2(CCOCC2)c2cc(NC(=O)CCO)ccc21 | -8.643
CC(C)c1nccn1CC(=O)Nc1ccnn1C(C)C(C)C (centres undefined) | 205.7
CCCS(=O)(=O)NCCc1ncc(C)s1 | 113.4
